Results filed as inconclusive are left out. Active and inactive are the calls of the source. The calls were made as follows, unless noted: active = hit-call score of the fitted dose curve at least 0.9, where 1 is the maximum; inconclusive = response in the unintended direction; inactive = score below 0.9.
Columns and labels:
[1] = TOX21_p53_BLA_p2_viability: Viability Assessment in the Tox21 HCT-116 p53 Agonism Beta-lactamase Assay, Phase 2 (AID 2283591);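 also: actives lower the ATP signal meaning cytotoxicity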
How it was run: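 Cytotoxicity readout: CellTiter-Glo ATP luminescence, 30 min at room temperature, after the beta-lactamase read. Cells were HCT116 exposed 16 h at 37C to compounds pin-transferred at 217-fold dilution from DMSO stocks.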

[2] = target: Cellular tumor antigen p53 (Homo sapiens) (UniProt P04637); assay: TOX21_p53_BLA_p2_ratio: Tox21 HCT-116 p53 Agonism Beta-lactamase Assay, Ratio, Phase 2 (AID 2283592)
Cellular tumor antigen p53 (Homo sapiens), sequence (P04637 whole entry, looked up): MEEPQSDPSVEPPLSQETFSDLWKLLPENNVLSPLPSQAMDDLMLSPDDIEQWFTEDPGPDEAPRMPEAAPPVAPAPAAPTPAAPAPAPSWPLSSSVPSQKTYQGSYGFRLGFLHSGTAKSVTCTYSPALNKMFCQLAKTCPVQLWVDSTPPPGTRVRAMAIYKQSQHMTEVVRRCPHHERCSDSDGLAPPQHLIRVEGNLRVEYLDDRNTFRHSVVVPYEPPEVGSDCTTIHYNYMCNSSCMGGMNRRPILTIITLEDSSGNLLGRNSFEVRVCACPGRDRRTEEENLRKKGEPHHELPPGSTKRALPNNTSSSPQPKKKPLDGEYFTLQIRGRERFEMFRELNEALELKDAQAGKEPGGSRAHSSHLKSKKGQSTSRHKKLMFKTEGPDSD
How it was run: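 Readout: blue/green (460/530 nm) FRET emission ratio after 2 h CCF4-AM loading at room temperature, excitation 405 nm. HCT116 p53 bla cells, 16 h compound exposure at 37C, 5% CO2; agonist direction fitted against DMSO baseline.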

[3] = TOX21_p53_BLA_p3_viability: Viability Assessment in the Tox21 HCT-116 p53 Agonism Beta-lactamase Assay, Phase 3 (AID 2283593);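 also: cells exposed to compound for 16 h before reading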
How it was run: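 Cellular ATP was quantified by CellTiter-Glo luminescence, read after 30 min at room temperature. Beforehand, HCT116 cells (4000/well) received compound 5 h post-seeding, 217-fold diluted from DMSO, then incubated 16 h at 37C.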

[4] = target: Cellular tumor antigen p53 (Homo sapiens) (UniProt P04637); assay: TOX21_p53_BLA_p3_ratio: Tox21 HCT-116 p53 Agonism Beta-lactamase Assay, Ratio, Phase 3 (AID 2283596)
How it was run: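 Cells were seeded at 4000/well, rested 5 h at 37C, then dosed with DMSO compound solutions (217-fold dilution) for 16 h. CCF4-AM substrate was loaded for 2 h at room temperature, and the 460/530 nm emission ratio was fitted for gain of signal versus DMSO.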

[5] = TOX21_p53_BLA_p4_viability: Viability Assessment in the Tox21 HCT-116 p53 Agonism Beta-lactamase Assay, Phase 4 (AID 2283597);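 also: hits lower the luminescence signal meaning cytotoxicity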
How it was run: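 ATP content by CellTiter-Glo luminescence, 30 min RT, read after the beta-lactamase ratio step. Cells: HCT116, 4000/well, compound added after 5 h, exposure 16 h at 37C. Signal loss = reduced viability.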

[6] = target: Cellular tumor antigen p53 (Homo sapiens) (UniProt P04637); assay: TOX21_p53_BLA_p5_ratio: Tox21 HCT-116 p53 Agonism Beta-lactamase Assay, Ratio, Phase 5 (AID 2283599)
How it was run: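 Beta-lactamase reporter ratio (blue 460 nm over green 530 nm, 405 nm excitation) after 2 h CCF4-AM loading, in HCT-116 cells exposed 16 h at 37 C to compounds pinned at 217-fold dilution. Increases relative to DMSO baseline scored.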

[7] = target: Cellular tumor antigen p53 (Homo sapiens) (UniProt P04637); assay: TOX21_p53_BLA_p4_ratio: Tox21 HCT-116 p53 Agonism Beta-lactamase Assay, Ratio, Phase 4 (AID 2283601)
How it was run: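 Signal is the blue/green (460nm/530nm) ratio of cleaved versus uncleaved CCF4-AM substrate, read after 2 h substrate loading. Cells were HCT116 carrying the p53-responsive beta-lactamase reporter, dosed 16 h at 37C, 5% CO2; CellTiter-Glo measured in parallel.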

[8] = TOX21_p53_BLA_p5_viability: Viability Assessment in the Tox21 HCT-116 p53 Agonism Beta-lactamase Assay, Phase 5 (AID 2283600)
How it was run: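 ATP luminescence (CellTiter-Glo, 30 min, RT) served as the viability read-out, with loss of signal indicating cytotoxicity. Compounds in DMSO were pinned at a 217-fold dilution onto 4000 cells/well and incubated 16 h, 37C.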

PGR (gene 5241) [9] = target: PGR (gene 5241) (UniProt P06401); assay: TOX21_PR_BLA_Followup_Antagonist_ratio: Tox21 HEK293 Progesterone Receptor (PR) Antagonism Beta-lactamase Follow-Up Assay, Ratio (AID 2283934)
PGR (gene 5241), sequence (P06401 whole entry, looked up, the tested form may be a part): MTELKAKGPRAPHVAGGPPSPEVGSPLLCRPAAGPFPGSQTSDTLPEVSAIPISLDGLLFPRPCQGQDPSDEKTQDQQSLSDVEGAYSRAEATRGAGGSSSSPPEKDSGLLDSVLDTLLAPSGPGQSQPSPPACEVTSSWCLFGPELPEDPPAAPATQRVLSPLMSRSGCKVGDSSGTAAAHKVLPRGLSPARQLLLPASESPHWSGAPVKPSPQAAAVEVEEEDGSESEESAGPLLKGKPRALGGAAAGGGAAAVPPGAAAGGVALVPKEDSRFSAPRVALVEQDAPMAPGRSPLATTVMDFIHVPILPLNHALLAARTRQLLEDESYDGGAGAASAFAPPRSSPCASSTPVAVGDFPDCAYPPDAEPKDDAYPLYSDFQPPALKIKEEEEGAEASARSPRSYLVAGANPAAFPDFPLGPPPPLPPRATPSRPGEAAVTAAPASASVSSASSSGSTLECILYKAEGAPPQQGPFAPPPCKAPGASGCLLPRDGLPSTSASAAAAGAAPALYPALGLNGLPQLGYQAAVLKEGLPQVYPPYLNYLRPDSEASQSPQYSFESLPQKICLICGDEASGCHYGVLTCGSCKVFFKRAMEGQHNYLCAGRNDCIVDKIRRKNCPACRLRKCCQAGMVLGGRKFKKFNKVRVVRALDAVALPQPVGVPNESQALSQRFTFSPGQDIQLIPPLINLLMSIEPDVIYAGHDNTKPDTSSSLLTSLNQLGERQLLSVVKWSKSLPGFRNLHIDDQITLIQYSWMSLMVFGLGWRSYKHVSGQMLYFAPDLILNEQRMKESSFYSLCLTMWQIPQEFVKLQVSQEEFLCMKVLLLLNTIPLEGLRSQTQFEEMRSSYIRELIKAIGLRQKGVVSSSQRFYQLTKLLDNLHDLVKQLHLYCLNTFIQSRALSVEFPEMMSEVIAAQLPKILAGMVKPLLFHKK
How it was run: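 Read-out: blue/green beta-lactamase FRET ratio (cleaved ch2 over uncleaved ch1), fitted relative to DMSO baseline. Cells: PR-UAS-bla HEK293T, GAL4-UAS reporter, stimulated with 1 nM R5020 final; 16 hr compound exposure, 37C.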

[10] = TOX21_PR_BLA_Followup_Agonist_viability: Viability Assessment in the Tox21 HEK293 Progesterone Receptor (PR) Agonism Beta-lactamase Follow-Up Assay (AID 2283935);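 also: signal loss means lower viability so actives are cytotoxic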
How it was run: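 Luminescent ATP quantitation (CellTiter-Glo, 30 min, room temperature) in the same wells as the beta-lactamase read, on PR-UAS-bla HEK293T cells exposed to compound for 16 hr at 37C in 2% charcoal-stripped serum.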

[11] = TOX21_PR_BLA_Followup_Antagonist_viability: Viability Assessment in the Tox21 HEK293 Progesterone Receptor (PR) Antagonism Beta-lactamase Follow-Up Assay (AID 2283936);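 also: cells exposed to compound with R5020 agonist for 16 h; hits lower the luminescence signal meaning cytotoxicity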
How it was run: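 PR-UAS-bla HEK293T cells in medium with 2% charcoal-stripped FBS were treated with compounds plus R5020 for 16 hr at 37C. After the beta-lactamase read, CellTiter-Glo was added to the same wells and luminescence read after 30 min at room temperature.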

PGR (gene 5241) [12] = target: PGR (gene 5241) (UniProt P06401); assay: TOX21_PR_LUC_Followup_Antagonist: Tox21 HEK293 Progesterone Receptor (PR) Antagonism Luciferase Follow-Up Assay (AID 2283938);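 also: curve fitted upward as signal gain over DMSO baseline despite antagonist label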
How it was run: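 Luminescence from ONE-Glo reagent, measured after 30 min at room temperature, served as readout. Cells (HEK293 carrying PR-A-luc) had been treated 16 h at 37C with DMSO-dissolved compounds. Activity was fitted against DMSO controls.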

[13] = TOX21_PR_LUC_Followup_Antagonist_viability: Viability Assessment in the Tox21 HEK293 Progesterone Receptor (PR) Antagonism Luciferase Follow-Up Assay (AID 2283940)
How it was run: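 Read-out: CellTiter-Glo ATP luminescence, loss of signal taken as reduced viability. Cells: HEK293-PR-A-luc, 3,000/well, 5 h settling, then 16 h compound exposure at 37C, 0% CO2.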

[14] = CCTE_Harrill_HTTr_Viability_MCF7: CCTE's 6-hour Cell Viability Assessment for the High-Throughput Transcriptomics (HTTr) Platform, in MCF-7 cells cultured in DMEM + 10% fetal bovine serum, Harrill Lab (AID 2284010; active = hit-call score of the fitted dose curve at least 0.9, where 1 is the maximum; inactive = score below 0.9)
How it was run: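 PI exclusion, high-content imaging; 8-pt dilution series, 6 h exposure; bidirectional fit vs DMSO (neg. ctrl/baseline); gain of signal = loss of membrane integrity.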

[15] = CCTE_Harrill_HTTr_Apoptosis_MCF7: CCTE's 6-hour Apoptosis Assessment for the High-Throughput Transcriptomics (HTTr) Platform, in MCF-7 cells cultured in DMEM + 10% fetal bovine serum, Harrill Lab (AID 2284011; active = hit-call score of the fitted dose curve at least 0.9, where 1 is the maximum; inactive = score below 0.9)
How it was run: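 Read-out: CellEvent Caspase 3/7 Green signal by high content imaging, gain-of-signal indicating apoptosis. MCF-7 cells, DMEM + 10% FBS, eight-point dilution series, 6 h exposure. Curves fitted bidirectionally relative to DMSO negative control.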

[16] = CCTE_Harrill_HTTr_CellCount_MCF7: CCTE's Cell Proliferation Assessment for the High-Throughput Transcriptomics (HTTr) Platform, Harrill Lab (AID 2284012);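 also: count of Hoechst-stained nuclei per well by high-content imaging in MCF-7 cells; cells exposed to compound for six hours; intended direction is loss of nuclei count meaning fewer cells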
How it was run: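 Readout: Hoechst nuclear count by high-content imaging. MCF-7, 8-point dilution series, 6 h exposure. Bidirectional fit vs DMSO baseline.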

[17] = TOX21_PR_LUC_Followup_Agonist_viability: Viability Assessment in the Tox21 HEK293 Progesterone Receptor (PR) Agonism Luciferase Follow-Up Assay (AID 2283941);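 also: loss of signal means cytotoxicity so actives lower viability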
How it was run: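 Cytotoxicity counter-screen: ATP content by CellTiter-Glo luminescence, loss of signal = reduced viability. HEK293-PR-A-luc, 3,000 cells/well, compound exposure 16 h, 37C.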

Measured: AC50

CCCCC[C@H](O)/C=C/[C@@H]1[C@H]2C/C(=C/CCCC(=O)O)O[C@H]2C[C@H]1O
inactive: [1] | [2] | [3] | [4] | [5] | [6] | [7]

O=C(c1ccccc1)c1cc(Cl)ccc1O
inactive: [1] | [2] | [3] | [4] | [5] | [6] | [7]

CCOC(=O)[C@H](CCc1ccccc1)N[C@@H](C)C(=O)N1[C@H](C(=O)O)C[C@@H]2CCC[C@@H]21
inactive: [1] | [2] | [3] | [4] | [5] | [6] | [7]

C1=CC2C3C=CC(C3)C2C1 (configuration not stated) (tested in a mixture with another compound)
inactive: [1] | [2] | [3] | [4] | [5] | [8]

O=C1Nc2ccc(Cl)cc2[C@@](C#CC2CC2)(C(F)(F)F)O1
active: [1] 37.1 µM | [5] 36.3 µM | [6] 36.7 µM | [7] 43.5 µM | PGR (gene 5241) [9] 17 µM
inactive: [2] | [3] | [4] | [10] | [11] | PGR (gene 5241) [12] | [13] | [14] | [15] | [16]

CCCCN(CCCC)CC(O)c1cc(Cl)cc2c1-c1ccc(Cl)cc1/C2=C/c1ccc(Cl)cc1 (configuration not stated)
inactive: [1] | [2] | [3] | [4] | [5] | [8] | [7]

CC(C)NNC(=O)c1ccncc1
inactive: [1] | [2] | [3] | [4] | [5] | [8] | [7]

O=C(O)CCCCCCCCCCCBr
inactive: [1] | [2] | [3] | [4] | [5] | [8] | [7]

CN(C/C=C/C#CC(C)(C)C)Cc1cccc2ccccc12
inactive: [1] | [2] | [3] | [4] | [5] | [8]

C[N+]1(C)CCC(=C(c2ccccc2)c2ccccc2)CC1
inactive: [1] | [2] | [3] | [4] | [5] | [8]

C[C@]12CCC(=O)C=C1CC[C@@H]1[C@@H]2CC[C@@]2(C)[C@H]1CC[C@]2(O)C(=O)CO
inactive: [1] | [2] | [3] | [4] | [5] | [8] | [7] | PGR (gene 5241) [9] | [10] | [11] | PGR (gene 5241) [12] | [13] | [17]

O=[N+]([O-])c1cccc(I)c1
inactive: [1] | [2] | [3] | [4] | [5] | [8] | [7]

C=C[C@]1(C)C[C@@H](OC(=O)CSC(C)(C)CNC(=O)[C@H](N)C(C)C)[C@]2(C)[C@H](C)CC[C@]3(CCC(=O)[C@H]32)[C@@H](C)[C@@H]1O
inactive: [1] | [2] | [3] | [4] | [5] | [8] | [7]
